In PubChem BioAssay AID1159580 (chemical genetic matrix, 2015):
Where “and” joins values, the source holds several entries; their conditions need not be identical. Identical values can stand only once. In all, about 5,500 compounds went through this assay and about 2,000 (36%) were called active. Another 18% or so got no clear call; they are omitted. Rule as the data show it: active = normalized growth mostly below about 0.91 (no sharp cut-off); inconclusive = no clear call, values can overlap the other calls; inactive = mostly above about 0.92. The list shows a part of the results.

Assay: chemical genetic growth profiling, strain panel (AID 1159580);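 also: tested at 20 µM; growth read once vehicle control cultures reached saturation at 30 °C; 1 = growth at the plate median or of vehicle wells; lower values mean less growth of the strain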
Conditions: S. cerevisiae deletion strains, growth OD

Measured: normalized growth

CN(C)CCC(c1ccc(Br)cc1)c1ccccn1 (centres undefined)
inactive: locus YAL013W, strain DEP1, active compounds read low 0.982 and 1 | locus YAL021C, strain ccr4, active compounds read low 0.958 | locus YAL026C, strain drs2, active compounds read low 0.996 | locus YAL030W, strain snc1, active compounds read low 0.975 | locus YAL040C, strain CLN3, active compounds read low 1.11 | locus YBL061C, strain skt5, active compounds read low 0.991 | locus YBR009C, strain hhf1, active compounds read low 0.999 | locus YBR021W, strain FUR4, active compounds read low 0.975 | locus YBR023C, strain chs3, active compounds read low 0.993 | locus YBR171W, strain sec66, active compounds read low 0.974 | locus YBR229C, strain ROT2, active compounds read low 0.978 | locus YBR231C, strain swc5, active compounds read low 0.983 | locus YBR279W, strain paf1, active compounds read low 0.976 | locus YCL011C, strain gbp2, active compounds read low 0.97 | locus YCL016C, strain dcc1, active compounds read low 0.979 | locus YCL029C, strain bik1, active compounds read low 0.979 | locus YCL061C, strain MRC1 (second series), active compounds read low 1 | locus YCL069W, strain vba3, active compounds read low 0.985 | locus YCR088W, strain abp1, active compounds read low 0.983 | locus YDL005C, strain med2, active compounds read low 0.975 | locus YDL035C, strain GPR1, active compounds read low 0.991 | locus YDL040C, strain nat1, active compounds read low 0.967 | locus YDL074C, strain BRE1, active compounds read low 0.952 | locus YDL101C, strain DUN1, active compounds read low 0.984 | locus YDL134C, strain PPH21, active compounds read low 0.983 | locus YDL185W, strain tfp1, active compounds read low 0.998 | locus YDL192W, strain arf1, active compounds read low 0.997 | locus YDR001C, strain nth1, active compounds read low 0.974 | locus YDR069C, strain doa4, active compounds read low 0.929 | locus YDR101C, strain arx1, active compounds read low 0.967 | locus YDR137W, strain rgp1, active compounds read low 1.01 | locus YDR150W, strain NUM1, active compounds read low 0.997 and 1.01 | locus YDR159W, strain sac3, active compounds read low 0.962 | locus YDR162C, strain NBP2, active compounds read low 0.991 | locus YDR195W, strain ref2 0.96 | locus YDR297W, strain sur2, active compounds read low 0.973 | locus YDR318W, strain mcm21, active compounds read low 0.985 | locus YDR334W, strain swr1, active compounds read low 0.956 | locus YDR335W, strain msn5, active compounds read low 0.992 | locus YDR388W, active compounds read low 0.99 | locus YDR392W, strain spt3, active compounds read low 0.997 | locus YDR502C, strain sam2, active compounds read low 0.984 | locus YEL003W, strain gim4, active compounds read low 0.969 | locus YEL037C, strain rad23, active compounds read low 0.981 | locus YEL061C, strain CIN8 (second series), active compounds read low 0.989 | locus YEL061C, strain CIN8, active compounds read low 0.994 | locus YER002W, strain NOP16, active compounds read low 1.01 | locus YER015W, strain faa2, active compounds read low 0.992 | locus YER016W, strain bim1, active compounds read low 0.935 | locus YER110C, active compounds read low 0.985 | locus YER111C, strain swi4, active compounds read low 0.977 | locus YER155C, strain BEM2 (second series), active compounds read low 1 | locus YER155C, strain BEM2, active compounds read low 0.959 | locus YER167W, strain BCK2, active compounds read low 0.992 | locus YFR010W, strain ubp6, active compounds read low 0.986 | locus YGL078C, strain dbp3, active compounds read low 0.987 | locus YGL086W, strain mad1, active compounds read low 1 | locus YGL167C, strain pmr1, active compounds read low 0.988 | locus YGL173C, strain kem1, active compounds read low 0.975 | locus YGL227W, strain vid30, active compounds read low 0.985 | locus YGL240W, strain doc1, active compounds read low 0.995 | locus YGL248W, strain PDE1, active compounds read low 0.974 | locus YGL253W, strain hxk2, active compounds read low 0.991 | locus YGR078C, strain PAC10, active compounds read low 0.992 and 1.01 | locus YGR135W, strain pre9, active compounds read low 0.977 | locus YGR229C, strain SMI1, active compounds read low 0.987 | locus YGR252W, strain gcn5, active compounds read low 1.04 | locus YHR013C, strain ard1, active compounds read low 0.956 | locus YHR027C, strain rpn1, active compounds read low 0.952 | locus YHR030C, strain SLT2, active compounds read low 0.992 and 0.989 | locus YHR079C, strain IRE1 (second series), active compounds read low 0.99 | locus YHR079C, strain IRE1, active compounds read low 0.99 | locus YHR094C, strain hxt1, active compounds read low 0.994 | locus YHR129C, strain ARP1, active compounds read low 0.986 | locus YHR142W, strain chs7, active compounds read low 0.995 | locus YHR200W, strain rpn10, active compounds read low 0.984 | locus YIL066C, strain RNR3, active compounds read low 0.989 | locus YIL073C, strain SPO22, active compounds read low 1.04 | locus YIL125W, strain kgd1, active compounds read low 0.998 | locus YIR030C, strain dcg1, active compounds read low 0.985 | locus YJL092W, strain hpr5, active compounds read low 0.967 | locus YJL095W, strain BCK1 (second series), active compounds read low 0.972 | locus YJL095W, strain BCK1, active compounds read low 0.966 and 0.986 | locus YJL115W, strain asf1, active compounds read low 0.941 | locus YJL129C, strain trk1, active compounds read low 0.952 | locus YJL134W, strain LCB3, active compounds read low 0.989 | locus YJL154C, strain vps35, active compounds read low 0.955 | locus YJL164C, strain tpk1, active compounds read low 0.991 | locus YJL166W, strain qcr8, active compounds read low 0.973 | locus YJL168C, strain set2, active compounds read low 0.993 | locus YJL187C, strain SWE1 (second series), active compounds read low 0.978 | locus YJR043C, strain POL32, active compounds read low 0.983 | locus YJR066W, strain TOR1, active compounds read low 0.967 | locus YJR075W, strain HOC1, active compounds read low 0.975 and 1.03
